# PubChem BioAssay (NCATS)
# Results filed as inconclusive are left out. Entries that show only a call come without a potency. Calls of active or inactive are those of the source. Unless noted, calls follow the shape of the dose curve; as a rule, active = well fitted inhibition curve with a large enough effect; inconclusive = small, poorly fitted or top-dose-only effect; inactive = flat fitted curve, though single readings scatter.
# How the values were obtained:
# [1] = target: Glutathione peroxidase 1 (Homo sapiens) (UniProt P07203); test: Primary qHTS Assay for Inhibitors of Recombinant Selenoprotein Glutathione Peroxidase 1 (GPX1) (AID 1845191); also: nearly all actives have a fitted effect of over 65% in size
# Sequence of Glutathione peroxidase 1 (Homo sapiens) (P07203 whole entry, looked up): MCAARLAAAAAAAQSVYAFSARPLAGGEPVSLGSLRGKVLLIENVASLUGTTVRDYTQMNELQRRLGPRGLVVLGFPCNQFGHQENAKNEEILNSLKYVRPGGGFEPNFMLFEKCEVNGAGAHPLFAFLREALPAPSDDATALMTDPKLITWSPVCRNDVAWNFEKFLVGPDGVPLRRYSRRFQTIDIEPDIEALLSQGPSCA
# Outline: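 10 nM GPX1 + cpd, 30 min RT; start w/ 1 mM GSH, 0.5 mM cumene hydroperoxide, 0.5 mM NADPH, 100 nM GR, 0.01% BSA; buffer 50 mM Tris-HCl pH 7.5, 2 mM EDTA, 150 mM NaCl; Fl 340/450, 0 & 15 min.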
# [2] = target: Phospholipid hydroperoxide glutathione peroxidase GPX4 (Homo sapiens) (UniProt P36969); test: Primary qHTS Assay for Inhibitors of Recombinant Selenoprotein Glutathione Peroxidase 4 (GPX4) (AID 1845192); also: nearly all actives have a fitted effect of over 65% in size; as to activity change, negative = inhibition: series mostly up to about 50 µM
# Sequence of Phospholipid hydroperoxide glutathione peroxidase GPX4 (Homo sapiens) (P36969 whole entry, looked up): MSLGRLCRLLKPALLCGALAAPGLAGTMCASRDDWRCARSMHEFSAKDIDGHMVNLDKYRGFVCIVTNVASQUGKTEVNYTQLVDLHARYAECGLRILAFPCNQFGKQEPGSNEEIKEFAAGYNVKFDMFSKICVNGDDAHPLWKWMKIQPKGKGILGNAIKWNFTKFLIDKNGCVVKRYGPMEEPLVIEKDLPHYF
# Outline: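 NADPH consumption, followed by fluorescence at 340/450 nm between 0 and 15 min, reports GPX4 activity via coupled glutathione reductase (100 nM). Enzyme 200 nM was pre-exposed to compound 30 min; 0.5 mM cumene hydroperoxide and 1 mM GSH served as substrates.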
# [3] = qHTS drug screen for cell cycle checkpoint inhibitors in PARPi-resistant BRCA-mutant ovarian cancer cell lines. (AID 1963452; calls by dose curve); settings: PEO1/OlaR viability, CellTiter-Glo luminescence, 96 h; for Z-AUC: stronger effect = lower value
# Outline: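 PEO1, PEO4 and PEO1/OlaR ovarian cancer cells, 600 per well, exposed 96 h at 37C to a dilution series. Viability read by CellTiter-Glo luminescence, normalized to DMSO and empty wells; activity summarized as Z-AUC.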
# Potency is read from the fitted curve at half-maximal effect.
smiles,measurement,setting,value
C[C@](C#N)(COc1cc(C#N)ccc1C(F)(F)F)NC(=O)c1ccc(SC(F)(F)F)cc1,Potency,[1],inactive
same,Potency,[2],inactive
CCCCCCCCCCCCCCCCCC(=O)NCCCC[C@H](NC(=O)CC[C@@H](NC(=O)[C@H](C)NC(=O)[C@@H](C)O[C@H]1[C@H](O)[C@@H](CO)OC(O)[C@@H]1NC(C)=O)C(N)=O)C(=O)O (stereo not given in full),Potency,[1],inactive
same,Potency,[2],inactive
CN(C)CC(=O)O,Potency,[1],inactive
same,Potency,[2],inactive
CCNC(=O)CCC/C=C\C[C@@H]1[C@@H](/C=C/[C@@H](O)CCc2ccccc2)[C@H](O)C[C@@H]1O,Potency,[1],inactive
same,Potency,[2],inactive
O=C(OC1C(OC(=O)c2cccnc2)C(OC(=O)c2cccnc2)C(OC(=O)c2cccnc2)C(OC(=O)c2cccnc2)C1OC(=O)c1cccnc1)c1cccnc1 (stereo not given),Potency,[1],inactive
same,Potency,[2],inactive
O=C(O)[C@H]1OC(O)[C@H](O)[C@@H](O)[C@@H]1O (stereo not given in full),Potency,[1],inactive
same,Potency,[2],inactive
CC(C)CCC[C@@H](C)[C@H]1CC[C@H]2[C@@H]3CC=C4C[C@@H](O)CC[C@]4(C)[C@@H]3CC[C@]12C,Potency,[1],inactive
same,Potency,[2],inactive
C[C@H]1[C@H](OC(=O)CCC(=O)O)O[C@@H]2O[C@@]3(C)CC[C@H]4[C@H](C)CC[C@@H]1[C@@]24OO3,Potency,[1],inactive
same,Potency,[2],inactive
C[C@]12C=CC(=O)C=C1CC[C@@H]1[C@@H]2[C@@H](O)C[C@@]2(C)[C@H]1CC[C@]2(O)C(=O)COP(=O)(O)O,outcome,[1],inactive [at 9.52 µM]
same,outcome,[2],inactive [at 9.73 µM]
CCCCCCCC(=O)N[C@H](CN1CCCC1)[C@H](O)c1ccc2c(c1)OCCO2,Potency,[1],inactive
same,Potency,[2],inactive
NS(=O)(=O)c1ccc(-n2nc(C(F)(F)F)cc2-c2ccc(F)cc2)cc1,Potency,[1],inactive
same,Potency,[2],inactive
COc1cc(N)cn[n+]1-c1ccccc1,Potency,[1],inactive
same,Potency,[2],inactive
CCCCC(CC)COc1ccc(-c2nc(-c3ccc(OC)cc3)nc(-c3ccc(OCC(CC)CCCC)cc3O)n2)c(O)c1 (stereo not given),"activity, negative = inhibition",[1],-11% [at 4.49 µM] (inactive)
same,"activity change, negative = inhibition",[2],-23.8% [at 4.52 µM] (inactive)
CC(C)OC(=O)CCC/C=C\C[C@@H]1[C@@H](/C=C/[C@@H](O)COc2cccc(C(F)(F)F)c2)[C@H](O)C[C@@H]1O,Potency,[1],inactive
same,Potency,[2],inactive
Cn1cc(OCC(O)CNC(C)(C)C)c2ccccc2c1=O (stereo not given),Potency,[1],inactive
same,Potency,[2],inactive
CCCCCCCCCCCCCCCC(=O)OCC(=O)[C@@]1(O)[C@H](C)C[C@H]2[C@@H]3CCC4=CC(=O)C=C[C@]4(C)[C@@]3(F)[C@@H](O)C[C@@]21C,Potency,[1],inactive
same,Potency,[2],inactive
C=C1CC[C@H](O)C/C1=C\C=C1/CCC[C@]2(C)[C@@H]([C@H](C)CC[C@H](O)C(C)(C)O)CC[C@@H]12,Potency,[1],inactive
same,Potency,[2],14.1 µM (active)
CCC1OC(=O)C(C)C(OC2CC(C)(OC)C(O)C(C)O2)C(C)C(OC2OC(C)CC(N(C)C)C2O)C(C)(O)CC(C)C2NC(COCCOC)OC(C2C)C1(C)O (stereo not given),Potency,[1],inactive
same,Potency,[2],inactive
CC1=CC(O)CC(C)(C)C1/C=C/C(C)=C/C=C/C(C)=C/C=C/C=C(C)/C=C/C=C(C)/C=C/C1=C(C)CC(O)CC1(C)C (stereo not given),Potency,[1],inactive
same,Potency,[2],12.6 µM (active)
COc1ccc(-c2c(Cl)ncn2-c2ccc(S(N)(=O)=O)cc2)cc1F,Potency,[1],inactive
same,Potency,[2],inactive
C[C@@H]1O[C@@H](O[C@@H]2/C=C/C=C/C=C\C=C\C[C@H](C)OC(=O)/C=C/[C@H]3O[C@@H]3C[C@H](O)C[C@]3(O)C[C@@H](O)[C@@H](C(=O)O)[C@H](C2)O3)[C@H](O)[C@H](N)[C@@H]1O,Potency,[1],inactive
same,"activity change, negative = inhibition",[2],-18.7% [at 9.73 µM] (inactive)
CC(=O)NC(C=O)C(O)C(O)[C@H](O)CO (stereo not given in full),Potency,[1],inactive
same,Potency,[2],inactive
Cc1ncc([N+](=O)[O-])n1CCOC(=O)c1ccccc1,Potency,[1],inactive
same,Potency,[2],inactive
CC[C@H]1OC(=O)[C@H](C)[C@@H](O[C@H]2C[C@@](C)(OC)[C@@H](O)[C@H](C)O2)[C@H](C)[C@@H](O[C@@H]2O[C@H](C)C[C@H](N(C)C)[C@H]2O)C(C)(O)C[C@@H](C)/C(=N\OCOCCOC)[C@H](C)[C@@H](O)[C@]1(C)O (stereo not given in full),Potency,[1],inactive
same,Potency,[2],inactive
CC(=O)OC1CCC2(C)C(=CCC3C2CCC2(C)C(c4cccnc4)=CCC32)C1 (stereo not given),Potency,[1],inactive
same,Potency,[2],inactive
C=CCN1CC[C@]23c4c5ccc(O)c4O[C@H]2[C@@H](OCCOCCOCCOCCOCCOCCOCCOC)CC[C@@]3(O)[C@H]1C5,Potency,[1],inactive
same,Potency,[2],inactive
C=C[C@]1(C)C[C@@H](OC(=O)CSC2C[C@H]3CC[C@@H](C2)N3C)C2(C)[C@H](C)CCC3(CCC(=O)[C@H]32)[C@@H](C)[C@@H]1O (stereo not given in full),Potency,[1],inactive
same,Potency,[2],inactive
CCOc1cc(C(CS(C)(=O)=O)N2C(=O)c3cccc(NC(C)=O)c3C2=O)ccc1OC (stereo not given),Potency,[1],inactive
same,Potency,[2],inactive
CCCCC(=O)O[C@]1(C(=O)COC(C)=O)CC[C@H]2[C@@H]3CCC4=CC(=O)C=C[C@]4(C)[C@H]3[C@@H](O)C[C@@]21C,Potency,[1],inactive
same,Potency,[2],inactive
CC1CCCC(C)N1C(=S)Nc1cccc(C(F)(F)F)c1 (stereo not given),Potency,[1],22.7 µM (active)
same,Potency,[2],11.2 µM (active)
O=C(O)C(O)C(O)C(=O)O (stereo not given),Potency,[1],inactive
same,Potency,[2],inactive
CC(C)C[C@H]1C(=O)O[C@H](Cc2ccc(N3CCOCC3)cc2)C(=O)N(C)[C@@H](CC(C)C)C(=O)O[C@H](C)C(=O)N(C)[C@@H](CC(C)C)C(=O)O[C@H](Cc2ccc(N3CCOCC3)cc2)C(=O)N(C)[C@@H](CC(C)C)C(=O)O[C@H](C)C(=O)N1C,Potency,[1],inactive
same,Potency,[2],inactive
CCCC(=O)O[C@]1(C(=O)COC(C)=O)CC[C@H]2C3C[C@H](F)C4=CC(=O)C=C[C@]4(C)[C@@]3(F)[C@@H](O)C[C@@]21C (stereo not given in full),Potency,[1],inactive
same,Potency,[2],inactive
CC(OC(=O)NCC1(CC(=O)O)CCCCC1)OC(=O)C(C)C (stereo not given),Potency,[1],inactive
same,Potency,[2],inactive
Cc1nccn1CCC(C(N)=O)(c1ccccc1)c1ccccc1,Potency,[1],inactive
same,Potency,[2],inactive
CCOc1ccc(Cc2cc([C@@]34OC[C@@](CO)(O3)[C@@H](O)[C@H](O)[C@H]4O)ccc2Cl)cc1,Potency,[1],inactive
same,Potency,[2],inactive
COC(=S)NCCn1c([N+](=O)[O-])cnc1C,Potency,[1],inactive
same,Potency,[2],inactive
CCCCC(F)(F)C1(O)CCC2C(CC(=O)C2CCCCCCC(=O)O)O1 (stereo not given),Potency,[1],inactive
same,Potency,[2],inactive
CC[C@H]1[C@@H](O)[C@@H]2[C@H](CC[C@]3(C)[C@@H]([C@H](C)CCC(=O)O)CC[C@@H]23)[C@@]2(C)CC[C@@H](O)C[C@@H]12,Potency,[1],inactive
same,Potency,[2],11.2 µM (active)
CC(C)NC(=O)C1CCC(n2c(NC(=O)c3ccc(F)cc3)nc3ccc(CN4CCC(C(C)(C)O)CC4)cc32)CC1 (stereo not given),Potency,[1],inactive
same,Potency,[2],inactive
same,Potency,[3],8.48 µM (active)
same,Z-AUC,[3]; measured here: PEO1 parental Z-AUC,-1.17
same,Z-AUC,[3]; measured here: PEO4 Z-AUC,-1.3
COCC1=C(C(=O)OC(C)OC(=O)OC(C)C)N2C(=O)[C@@H](NC(=O)/C(=N/OC)c3csc(N)n3)[C@H]2SC1 (stereo not given in full),Potency,[1],9.04 µM (active)
same,Potency,[2],10 µM (active)
